Results from PubChem BioAssay AID1159580 (chemical genetic matrix, 2015).
Where “and” joins values, the source holds several entries; their conditions need not be identical. Identical values can stand only once. Screen size: about 5,500 compounds; about 2,000 (36%) were called active. Another 18% or so got no clear call; they are omitted. Cut-off read from the data, not from the text of the source: active = normalized growth mostly below about 0.91 (no sharp cut-off); inconclusive = no clear call, values can overlap the other calls; inactive = mostly above about 0.92. This is one part of the list.

Test: chemical genetic growth profiling, strain panel (AID 1159580);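 note: tested at 20 µM; growth read once vehicle control cultures reached saturation at 30 °C; 1 = growth at the plate median or of vehicle wells; lower values mean less growth of the strain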
Conditions: S. cerevisiae deletion strains, growth OD

Measured: normalized growth

CCCCOc1ccc(CC(=O)NO)cc1
inactive: locus YAL021C, strain ccr4, hits give low values 0.987 | locus YAL026C, strain drs2, hits give low values 0.983 | locus YAL030W, strain snc1, hits give low values 1 | locus YBL061C, strain skt5, hits give low values 0.996 | locus YBR009C, strain hhf1, hits give low values 0.953 | locus YBR021W, strain FUR4, hits give low values 1.02 | locus YBR023C, strain chs3, hits give low values 0.993 | locus YBR171W, strain sec66, hits give low values 0.98 | locus YBR229C, strain ROT2, hits give low values 1 | locus YBR231C, strain swc5, hits give low values 0.988 | locus YBR279W, strain paf1, hits give low values 1 | locus YCL011C, strain gbp2, hits give low values 0.99 | locus YCL016C, strain dcc1, hits give low values 0.967 | locus YCL029C, strain bik1, hits give low values 1 | locus YCL061C, strain MRC1, hits give low values 1.01 | locus YCL069W, strain vba3, hits give low values 0.973 | locus YCR088W, strain abp1, hits give low values 1 | locus YDL005C, strain med2, hits give low values 0.994 | locus YDL035C, strain GPR1, hits give low values 0.977 | locus YDL040C, strain nat1, hits give low values 0.998 | locus YDL074C, strain BRE1, hits give low values 0.964 | locus YDL101C, strain DUN1, hits give low values 0.99 | locus YDL134C, strain PPH21, hits give low values 0.965 | locus YDL185W, strain tfp1, hits give low values 1 | locus YDL192W, strain arf1, hits give low values 1.01 | locus YDR001C, strain nth1, hits give low values 0.991 | locus YDR069C, strain doa4, hits give low values 1 | locus YDR101C, strain arx1, hits give low values 0.988 | locus YDR137W, strain rgp1, hits give low values 0.857 | locus YDR150W, strain NUM1, hits give low values 0.992 | locus YDR159W, strain sac3, hits give low values 0.96 | locus YDR162C, strain NBP2, hits give low values 0.99 | locus YDR195W, strain ref2 0.94 | locus YDR297W, strain sur2, hits give low values 0.992 | locus YDR318W, strain mcm21, hits give low values 1.01 | locus YDR334W, strain swr1, hits give low values 1.02 | locus YDR335W, strain msn5, hits give low values 1.01 | locus YDR388W, hits give low values 1 | locus YDR392W, strain spt3, hits give low values 0.935 | locus YDR502C, strain sam2, hits give low values 0.997 | locus YEL003W, strain gim4, hits give low values 0.97 | locus YEL037C, strain rad23, hits give low values 0.993 | locus YEL061C, strain CIN8 (second series), hits give low values 0.994 | locus YEL061C, strain CIN8, hits give low values 0.996 | locus YER015W, strain faa2, hits give low values 1 | locus YER016W, strain bim1, hits give low values 0.997 | locus YER110C, hits give low values 1.02 | locus YER111C, strain swi4, hits give low values 0.996 | locus YER155C, strain BEM2 (second series), hits give low values 0.939 | locus YER155C, strain BEM2, hits give low values 0.994 | locus YER167W, strain BCK2, hits give low values 0.989 | locus YFR010W, strain ubp6, hits give low values 0.999 | locus YGL078C, strain dbp3, hits give low values 1 | locus YGL086W, strain mad1, hits give low values 1 | locus YGL167C, strain pmr1, hits give low values 1.01 | locus YGL173C, strain kem1, hits give low values 1.02 | locus YGL227W, strain vid30, hits give low values 0.993 | locus YGL240W, strain doc1, hits give low values 0.997 | locus YGL248W, strain PDE1, hits give low values 0.965 | locus YGL253W, strain hxk2, hits give low values 0.975 | locus YGR078C, strain PAC10, hits give low values 0.957 | locus YGR135W, strain pre9, hits give low values 1 | locus YGR229C, strain SMI1, hits give low values 0.916 | locus YGR252W, strain gcn5, hits give low values 0.878 | locus YHR013C, strain ard1, hits give low values 0.978 | locus YHR027C, strain rpn1, hits give low values 1.01 | locus YHR030C, strain SLT2, hits give low values 0.994 and 1.05 | locus YHR079C, strain IRE1 (second series), hits give low values 1.01 | locus YHR079C, strain IRE1, hits give low values 1 | locus YHR094C, strain hxt1, hits give low values 1 | locus YHR129C, strain ARP1, hits give low values 0.994 | locus YHR142W, strain chs7, hits give low values 0.961 | locus YHR200W, strain rpn10, hits give low values 1.01 | locus YIL066C, strain RNR3, hits give low values 0.915 | locus YIL073C, strain SPO22, hits give low values 0.974 | locus YIL125W, strain kgd1, hits give low values 0.997 | locus YIR030C, strain dcg1, hits give low values 1 | locus YJL092W, strain hpr5, hits give low values 0.997 | locus YJL095W, strain BCK1 (second series), hits give low values 1 | locus YJL095W, strain BCK1, hits give low values 0.959 and 1.01 | locus YJL115W, strain asf1, hits give low values 1 | locus YJL129C, strain trk1, hits give low values 0.966 | locus YJL134W, strain LCB3, hits give low values 0.996 | locus YJL154C, strain vps35, hits give low values 0.997 | locus YJL164C, strain tpk1, hits give low values 0.985 | locus YJL166W, strain qcr8, hits give low values 0.922 | locus YJL168C, strain set2, hits give low values 1 | locus YJL187C, strain SWE1 (second series), hits give low values 0.991
